Assay outcomes: PubChem BioAssay, several laboratories
Compounds with a hit are over-represented: about 2.3% of the library has one in this group of screens.
FAS TE block: blocks the thioesterase domain of human fatty acid synthase; P49327; recombinant FAS-TE, OMFH fluorogenic substrate, fluorescence endpoint; inhibition, % at 15 µM; actives 0.67% (n = 360,000); AID 602261;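 active = compounds whose normalised, plate-corrected inhibition of enzyme fluorescence in the single-dose primary screen is 50% or more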;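 also: 0% = DMSO with enzyme and 100% = substrate without enzyme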
Calpain2 inh: calpain II (pig) inhibition | purified calpain II, fluorogenic peptide substrate, 30 min | inhibition, % at 16 µM | actives 0.37% (n = 220,000);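 active = inhibition above about 50%, limit read from the data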
H9c2 TAG inh: triacylglycerol accumulation inhibition | H9c2 cells, Nile Red lipid (TAG) fluorescence; cells loaded with 200 µM oleic acid | inhibition, % at 12.5 µM | actives 0.66% (n = 230,000) | AID 651582;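 active = pattern-corrected inhibition of lipid staining of at least 50% with the nuclear-stain viability signal not falling by more than 50%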;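 also: 0% = DMSO wells and 100% = triacsin C control wells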
aDG glyco act: increases alpha dystroglycan glycosylation; Pro5-aDG cells, alpha-DG glycosylation AlphaScreen (IIH6); 0% Pro5, 100% B10-LARGE cell signal; activation, % at 10 µM; actives 0.22% (n = 360,000); AID 624168;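 active = activation of at least 8% versus controls, or a plate z-score of at least 8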;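 also: Pro5 are CHO cells carrying HIG-tagged alpha-DG that lacks glycosylation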
MIN6 prolif-1: MIN6 beta-cell proliferation induction; actives 0.29% (n = 330,000); proliferation, % at 10 µM; MIN6 cells proliferation, ATPlite luminescence, 48 h; cells starved in 0.2% serum; 100% = growth in 10% serum;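 active = compounds whose signal lies at least 3.5 SD above the mean of all wells on their plate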;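 also: 0% = DMSO-treated cells in low-serum medium and 100% = 10% serum control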
H9c2 protect: modulators protecting cardiomyocytes from myocardial damage; actives 0.63% (n = 360,000); H9c2 cardiomyocytes, H2O2 injury protection, ATPLite, 2 h; protection from H2O2 cell death, % at 20 µM;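 active = compounds giving at least 50% protection of heart cells from peroxide-induced death in the single-dose screen, raw or plate-pattern-corrected value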;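 also: 0% = DMSO wells with peroxide and 100% = DMSO wells without peroxide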
MIN6 prolif-2: MIN6 beta-cell replication induction, confirmed; AID 463095; 920 tested, under 10 active; proliferation increase, % at 50 µM; MIN6 beta-cell proliferation, ATPlite luminescence, 48 h; cells kept in 0.2% serum; scaled between 0.2% and 10% serum; shares compounds with MIN6 prolif-1;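 active = proliferation increase above 40% at any of the four tested concentrations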
The depositor's hits bear a star; i = inactive; . = no result shown.

SMILES	FAS TE block	Calpain2 inh	H9c2 TAG inh	aDG glyco act	MIN6 prolif-1	H9c2 protect	MIN6 prolif-2
c1cncc(CNc2ncnc3ccc(-c4ccoc4)cc23)c1	-8.7	.	-3.7	0.3	15.7*	-0.1	1.2
O=C(O)C(Cc1ccccc1)N1C(=O)C=CC1=O (centres undefined)	-6.8	.	-0.6	0.5	.	-0.9	.
Cc1nn(-c2ccccc2)c2[nH]c(=O)c(CNCc3ccc4c(c3)OCO4)cc12	-2.6	-10.5	-7.4	-0.3	-1.5	0.6	.
O=C1CCC(C(=O)N2CCSCC2)CN1Cc1ccc(Cl)cc1 (centres undefined)	-4.2	.	.	-0.2	26.6*	9.2	0.3
CCc1nc(CN2CCN(Cc3ccc(F)c(F)c3)C(CCO)C2)c(C)[nH]1 (centres undefined)	-10.9	-40.0	8.1	0.7	8.6*	-4.2	-1.2
CCOC(=O)c1c(NS(C)(=O)=O)sc2c1CCC(C)C2 (centres undefined)	3.3	-5.7	.	0.0	7.3*	-4.6	-6.2
CCN1CCCC1CNC(=O)c1csc2c1CCCC2 (centres undefined)	-9.2	-11.7	.	0.2	6.4*	-3.1	-3.6
CCCCN(CC)C(=O)c1cc2c(=O)n3cccc(C)c3nc2s1	7.9	.	.	0.0	10.9*	4.9	-6.2
Cc1ccccc1OCC(=O)NC1CCCCCCC1	5.6	.	.	0.2	6.0*	-7.0	-6.5
O=C(Cc1cccs1)N1CCN(S(=O)(=O)c2ccccc2)CC1	-13.0	-19.9	.	0.2	7.2*	9.6	-1.6
CC1CCCCN1c1ncnc(N)c1[N+](=O)[O-] (centres undefined)	-3.0	3.7	-11.4	0.2	8.8*	10.2	11.7
C[C@@]12C(=O)Nc3cc(Cl)ccc3C(=O)N1[C@H]1c3cc(Cl)ccc3OC[C@@H]1[C@@H]2c1ccccc1	39.9	.	25.5	0.4	-5.7	-3.8	.
Cc1coc2cc3oc(=O)cc(C)c3cc12	-9.9	-77.7	.	0.0	7.3*	9.6	3.6
Cc1ccc(C(=O)NCCN2CCOCC2)c(Cl)c1	-4.2	.	.	0.1	6.0*	0.5	-0.7
CC1CCCN(Cc2c(O)ccc3c(=O)c(-c4nc5ccccc5s4)c(N)oc23)C1 (centres undefined)	-11.6	-90.5	.	0.5	-5.6	13.5	.
COc1cccc(-c2nc(Cl)nc3cc(Cl)ccc23)c1	8.1	.	.	-0.2	.	.	.
O=S(=O)(NC(=S)c1ccccc1)c1ccccc1	-4.7	.	-2.6	-0.1	-1.8	3.5	.
COc1cccc2c1OC1(N3CCOCC3)CCCCC1C2C[N+](=O)[O-] (centres undefined)	-5.3	.	-8.4	0.1	.	0.9	.
Cc1cccc(CN2CCN(C3CN(Cc4cn(Cc5ccc(Cl)cc5)nn4)S(=O)(=O)C3)CC2)c1 (centres undefined)	-1.7	.	.	-0.1	.	.	.
CCn1c(SCC(=O)N=Nc2c(O)[nH]c3ccccc23)nc2ccccc21	-1.2	-8.1	.	-0.1	0.0*	1.2	-6.2
O=C1CCCN1c1ccc(Br)cc1	-6.3	-24.8	.	-0.1	7.2*	-7.1	-1.5
O=C(CN1CCN(Cc2ccccc2)CC1)Nc1ccc([N+](=O)[O-])cc1C(=O)Nc1ccccc1F	43.1	10.3	.	-1.2	-6.0	50.9*	.
O=C(CNC(=O)c1ccccc1Br)N/N=C/c1cc(Br)ccc1O	30.8	-21.6	.	0.8	-4.3	74.3*	.
CNCCCOc1cccc(OC(C)C)c1	-6.2	-8.8	7.4	0.7	6.3*	4.3	-1.0
CC1(C)C(=O)Nc2ccccc2N1C(=O)COC(=O)c1cccnc1	-4.4	.	15.0	2.0	1.0	3.0	.
SMILES	FAS TE block	Calpain2 inh	H9c2 TAG inh	aDG glyco act	MIN6 prolif-1	H9c2 protect	MIN6 prolif-2
Cn1c(=O)[nH]c(=O)c2c1nc1n2CCCN1CCc1ccccc1	-6.6	3.0	-69.1	0.0	7.2*	0.9	2.7
CCOC(=O)c1cc2c(=O)n3cccc(C)c3nc2n(CC2CCCO2)c1=NC(C)=O (centres undefined)	4.7	.	6.8	-0.1	9.6*	10.9	1.1
COc1ccccc1C(c1c(N)n(C)c(=O)n(C)c1=O)C(C)[N+](=O)[O-] (centres undefined)	-2.1	-21.7	6.4	0.1	-1.8	3.8	.
Cc1ccnc(NC(=O)CCC(=O)N(Cc2ccco2)C(C(=O)NC(C)C)c2ccc(F)cc2)c1 (centres undefined)	-1.9	.	.	-0.1	-3.2	5.0	.
CCOC(=O)Nc1nnc(CCc2ccccc2)s1	-5.4	-120.1	.	0.0	2.1	-1.9	.
COc1cc(Nc2nc3ccccc3n3nnnc23)cc(OC)c1OC	-8.3	-60.8	8.3	0.1	10.3*	68.0*	-6.4
CC1=C(c2ccccc2)C(=S)NC(C)(C)C1	-4.0	-14.5	-8.9	-0.1	5.6*	-12.2	-2.0
CC(C)c1ccc(OCCCN2CCCC2)cc1	-6.1	.	.	0.1	2.0	2.8	.
COc1ccc(NC(=O)CN2CCC(C)CC2)c([N+](=O)[O-])c1	5.8	7.0	.	-0.3	-1.3	-1.5	.
Cc1cccc(-n2ncc3c(=O)[nH]c(SCC(=O)N4CC(=O)Nc5ccccc54)nc32)c1	1.8	.	-12.1	0.2	10.9*	13.1	-0.3
C[C@@H]1CN([C@H](C)CO)C(=O)c2cc(NC(=O)Nc3ccc(F)cc3)ccc2O[C@@H](C)CCCCO[C@H]1CN(C)Cc1ccc(C(=O)O)cc1	-5.2	.	-4.2	0.1	.	5.4	.
Cc1cc(C)c(C#N)c(SCc2ccc(C#N)cc2)n1	28.4	19.4	-12.2	-0.1	11.5*	-4.2	-1.5
CC(C)CNC(=O)COC(=O)c1ccccc1SCC(=O)NCC(C)C	-3.9	-6.5	5.8	0.1	7.8*	0.4	1.7
CCCn1c(=O)c2c(nc3n2CCCN3CCc2ccccc2)n(C)c1=O	2.2	.	.	0.0	1.1	3.7	.
NC(=O)c1cc([N+](=O)[O-])c(Cl)cc1NCc1cccnc1	29.2	.	20.7	0.0	12.2*	3.0	6.0
COc1ccc(OC)c(NC(=O)c2ccccc2NS(=O)(=O)c2cccc3cccnc23)c1	7.2	-4.1	0.6	0.0	5.4*	6.7	-4.6
CN1CCN(C(=O)c2cccc(-c3cc(O)c4ncccc4c3)c2)CC1	-3.3	.	.	1.5	-3.5	36.3	.
O=C(NCCCN1CCC(Cc2ccccc2)CC1)c1ccc(CS(=O)c2ccccc2Cl)o1 (centres undefined)	-3.7	.	4.5	0.3	.	-2.5	.
CCN(C(=O)c1cc2c(=O)n3ccccc3nc2s1)C1CCCCC1	6.2	.	.	0.0	6.9*	4.5	-3.6
CC(=O)N(C(C)=O)c1ccc(Oc2ccc(Oc3ccc(N(C(C)=O)C(C)=O)cc3)cc2)cc1	9.7	.	4.1	0.0	.	-11.4	.
C=CCn1c(N2CCN(c3ccc(OC)cc3)CC2)nc2c1c(=O)n(C)c(=O)n2C	2.3	16.4	-26.0	0.7	8.3*	-8.8	-2.6
CC(C)c1c(C(=O)N/N=C/C=C/c2ccccc2)nnn1-c1nonc1N	6.7	.	.	-0.1	11.7*	10.5	-5.9
